Results on 14 compounds are retold here after PubChem BioAssay.

Calls of active or inactive are those of the source.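 The calls were made as follows, unless noted: active = visually confirmed hit in the image check and inhibition above 20%; inconclusive = visually confirmed hit but inhibition not above 20%; inactive = no visual hit in the image check.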

Assay [1] is described as follows: inhibitors of TNFa-induced NFkB p65 translocation, primary screen, imaging, HUVEC, MLSMR starter and 10KST1 sets (AID 438;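 active = inhibition above 20% together with a positive visual image hit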;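 also: compound added about 3h40 before a 20 min TNFalpha stimulation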;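 as to inhibition: signal is the nuclear over cytoplasmic p65 intensity ratio per well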). As to conditions: HUVEC TNFa-induced p65 nuclear translocation; cell count: measured here: nuclei count (cytotoxicity indicator), at 2.08 µM; inhibition: at 2 µM, stronger effect = higher value, 0% TNFa-plus-vehicle, 100% no-TNFa wells.
Assay [2] in a line: inhibitors of mutant huntingtin aggregation, primary screen, imaging, exon1htt(103Q)mCFP cells, high-content imaging (AID 483;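 active = visual image review flags a hit and inhibition of aggregation exceeds 20%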;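 also: compound exposure lasted 3 days before fixation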;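 as to nuclei count: percent of the per-plate median nuclei count of sample wells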). As to conditions: exon1htt(103Q)mCFP cell line, aggregate imaging, at 2 µM; inhibition of aggregation: stronger effect = higher value; nuclei count: measured here: cell count, toxicity.
The nature of assay [3]: inhibitors of E-selectin induction by TNFa, primary screen, imaging, HUVEC, immunofluorescence, MLSMR starter and 10KST1 sets (AID 487).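 As to inhibition: signal is fraction of cell area covered by stained E-selectin grains.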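 As to nuclei count: 100% = median nuclei count of all wells on the same plate.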 As to conditions: HUVEC TNFalpha-induced E-selectin immunofluorescence imaging, at 2 µM; inhibition: stronger effect = higher value; nuclei count: measured here: cell number, toxicity.
Assay [4] addresses Voltage-gated potassium channel subunit beta-2 (Rattus norvegicus) (UniProt P62483). Kind of assay: KvBeta enzyme negative modulators, primary screen, biochemical, NADPH fluorescence (AID 622;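 active = fluorescence slope higher than the sample average by over 3 SD, cut at about -0.22 in these data, passing the limit was not always enough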;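 also: slope of raw intensity against log time taken from 70 to 1610 s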). As to conditions: recombinant KvBeta, 4-cyanobenzaldehyde reduction, at 10 µM, stronger effect = higher value.
For assay [5] the target is unchanged. Kind of assay: KvBeta positive modulators, primary screen, biochemical, NADPH fluorescence (AID 623;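 active = NADPH fluorescence slope more negative than the mean of all samples by about 3 SD, 99.7% confidence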;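 also: fluorescence intensity change per second fitted from 20 to 320 s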). As to conditions: Recombinant KvBeta, NADPH fluorescence decrease slope, 10 min; at 10 µM; stronger effect = lower value.
Assay [6] addresses Alpha-2C adrenergic receptor (Homo sapiens) (UniProt P18825). Kind of assay: modulators of alpha2C/GIRK thallium flux, primary screen, cell-based, HEK293 alpha2C/GIRK1/2 (AID 624;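 active = fluorescence slope after compound addition differing from the mean of all screened samples at 99.7% confidence, in either direction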;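 also: slope of fluorescence ratio to pre-addition baseline per second over 15 to 24 s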). The note with it: thallium flux BTC fluorescence, at 10 µM, actives lie on both sides.
Assay [7] is described as follows: inhibitors of Sendai virus-induced IRF3 signaling, primary screen, TLR/RLR signaling modifier project, cell-based, Sendai virus stimulus, luciferase, 10K MLSCN set (AID 602276;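 active = inhibition at or above 50% at 10 µM; inactive = inhibition below 50%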;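 also: firefly luciferase from ISG56 promoter only with Renilla not read in this screen; 0% = Sendai virus plus DMSO and 100% = medium plus DMSO without virus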). As to conditions: HEK293 RL24 IRF3 luciferase reporter, at 10 µM, stronger effect = higher value. For orientation: Reporter assays use an easily measured gene product as a stand-in for the process of interest.

Assay [8] can be described thus: inhibitors of poly I:C-induced TLR3 signaling, primary screen, cell-based, poly I:C stimulus, luciferase, 10K MLSCN set (AID 602277;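 active = inhibition of the reporter signal at or above 50%; inactive = inhibition below 50%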). The note with it: HEK293-TLR3 RL24 IRF3 luciferase reporter, at 10 µM, stronger effect = higher value.

Sequence of Alpha-2C adrenergic receptor (Homo sapiens) (P18825 whole entry, looked up): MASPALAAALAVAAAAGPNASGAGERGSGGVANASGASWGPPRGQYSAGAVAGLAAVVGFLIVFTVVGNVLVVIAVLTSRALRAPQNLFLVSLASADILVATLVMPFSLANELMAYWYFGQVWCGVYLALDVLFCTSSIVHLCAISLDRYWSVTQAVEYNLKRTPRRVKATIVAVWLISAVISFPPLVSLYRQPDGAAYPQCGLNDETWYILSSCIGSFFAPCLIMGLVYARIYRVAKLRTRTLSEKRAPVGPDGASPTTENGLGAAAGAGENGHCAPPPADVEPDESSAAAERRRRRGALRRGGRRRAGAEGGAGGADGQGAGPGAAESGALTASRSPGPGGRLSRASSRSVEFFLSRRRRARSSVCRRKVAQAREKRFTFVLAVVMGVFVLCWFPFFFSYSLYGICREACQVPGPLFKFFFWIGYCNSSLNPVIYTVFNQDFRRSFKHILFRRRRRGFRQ
Sequence of Voltage-gated potassium channel subunit beta-2 (Rattus norvegicus) (P62483 whole entry, looked up): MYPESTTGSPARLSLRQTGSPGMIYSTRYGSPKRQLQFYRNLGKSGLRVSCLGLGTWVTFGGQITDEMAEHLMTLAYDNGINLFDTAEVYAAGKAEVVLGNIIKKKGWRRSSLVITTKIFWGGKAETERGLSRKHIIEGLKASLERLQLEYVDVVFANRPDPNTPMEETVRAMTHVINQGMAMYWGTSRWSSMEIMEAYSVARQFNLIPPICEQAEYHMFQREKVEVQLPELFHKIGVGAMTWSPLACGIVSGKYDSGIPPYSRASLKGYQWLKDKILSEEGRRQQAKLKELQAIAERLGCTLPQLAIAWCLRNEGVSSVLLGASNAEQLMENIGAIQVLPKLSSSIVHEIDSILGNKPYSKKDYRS

Usually inhibition stands for the relative decrease from the control value, in per cent. For `Cc1nc2ccccn2c1/C(O)=C1\C(=O)C(=O)N(CCCN(C)C)C1c1ccc(F)cc1` (centres undefined), the cell count in assay [1] was found to be 507. The inhibition in assay [1] was 21.6% (inactive); in assay [3], -54.5% (inactive); in assay [7], 6.26% (inactive); in assay [8] it was 3.28% (inactive). Also, the inhibition of aggregation in assay [2] was -28.8% (inactive). For the same compound, the values for the nuclei count in assay [2] and in assay [3] were 92.5% and 122%, respectively. Moreover, the fluorescence slope in assay [4] is -0.566 (inactive). Further, the NADPH fluorescence slope in assay [5] was 1.9e-05 (inactive). The slope in assay [6] is 0.00687 (inactive).

Regarding `NC(=O)CSc1cn(CCNC(=O)c2cccs2)c2ccccc12`, the cell count in assay [1] amounted to 604. Besides, the inhibition in assay [1] was -1.4% (inactive); in assay [3], 19% (inactive); in assay [7], -2.46% (inactive); in assay [8] it was 23.4% (inactive). In assay [2], the inhibition of aggregation is 7% (inactive). Besides, the figures for the nuclei count in assay [2] and in assay [3] were 84.8% and 98.2%, respectively. Moreover, the fluorescence slope in assay [4] is -0.436 (inactive). Besides, in assay [5], the NADPH fluorescence slope was -4.5e-05 (inactive). For the same compound, the slope in assay [6] is 0.00564 (inactive).

Take `CCOC(=O)C1CCCN(c2c(Nc3ccc(C)c(C)c3)c(=O)c2=O)C1` (centres undefined): the cell count in assay [1] came to 613. The inhibition in assay [1] was 9% (inactive); in assay [3] it was -103% (inactive); in assay [7], -6.09% (inactive); in assay [8], 32.9% (inactive). Moreover, the inhibition of aggregation in assay [2] was 2.3% (inactive). The nuclei count worked out at 104% in assay [2] and 131% in assay [3]. Moreover, in assay [4], the fluorescence slope was -0.539 (inactive). Further, the NADPH fluorescence slope in assay [5] is 6.2e-06 (inactive). For the same compound, the slope in assay [6] was 0.00607 (inactive).

On to `Cc1nn(-c2ccc(F)cc2)c2sc(C(=O)N3CCCCCC3)cc12`, for which the cell count in assay [1] is 465. The inhibition in assay [1] was 2% (inactive); in assay [3] it was -38.9% (inactive); in assay [7], -4.92% (inactive); in assay [8], -14.2% (inactive). Moreover, the inhibition of aggregation in assay [2] is 1.2% (inactive). Further, the values for the nuclei count in assay [2] and in assay [3] were 83.1% and 113%, respectively. Also, the fluorescence slope in assay [4] was -0.199 (inactive). For the same compound, the NADPH fluorescence slope in assay [5] was -3.1e-05 (inactive). The slope in assay [6] was 0.00645 (inactive).

As to `CCOc1ccccc1N(CC(=O)N1CCOCC1)S(=O)(=O)c1ccccc1`, the cell count in assay [1] turned out to be 338. Further, the inhibition was 0.7% (inactive) in assay [1], 44.4% (inactive) in assay [3], -13.5% (inactive) in assay [7] and -26.2% (inactive) in assay [8]. In addition, the inhibition of aggregation in assay [2] was 0.9% (inactive). Further, the nuclei count in assay [2] was determined as 100%; in assay [3], 98.7%. Also, the fluorescence slope in assay [4] was -0.428 (inactive). The NADPH fluorescence slope in assay [5] is -3e-06 (inactive). Also, in assay [6], the slope was 0.00315 (inactive).

With `O=C(c1ccc(-c2ccccc2)cc1)N1CCC(C(=O)N2CCCC2)CC1`, the cell count in assay [1] was 237. Moreover, the inhibition is -4.7% (inactive) in assay [1], -17.6% (inactive) in assay [3], 16% (inactive) in assay [7] and 8.25% (inactive) in assay [8]. Further, the inhibition of aggregation in assay [2] is 0.5% (inactive). For the same compound, the nuclei count worked out at 91.7% in assay [2] and 101% in assay [3]. For the same compound, in assay [4], the fluorescence slope is -0.388 (inactive). The NADPH fluorescence slope in assay [5] is -5.3e-05 (inactive). Besides, the slope in assay [6] was 0.00472 (inactive).

For `COc1ccc(-c2nc3c(c(SCC(=O)N4CCOCC4)n2)COC(C)(C)C3)cc1`, the cell count in assay [1] is 510. Also, the inhibition in assay [1] was 23.4% (active); in assay [3], 33% (inactive); in assay [7], 12.6% (inactive); in assay [8] it was 19.9% (inactive). Further, the inhibition of aggregation in assay [2] was -8.2% (inactive). Besides, the nuclei count turned out to be 100% in assay [2] and 117% in assay [3]. In addition, the fluorescence slope in assay [4] was -0.387 (inactive). Besides, the NADPH fluorescence slope in assay [5] is 1.1e-05 (inactive). The slope in assay [6] was 0.00848 (inactive).

For `COC(=O)c1ccc(NC(=O)CN2CCN(c3ccc(Cl)cc3)CC2)cc1`, the cell count in assay [1] turned out to be 355. Also, the inhibition is -11.2% (inactive) in assay [1], 8.1% (inactive) in assay [3], 20.2% (inactive) in assay [7] and 21.5% (inactive) in assay [8]. The inhibition of aggregation in assay [2] was 12.9% (inactive). For the same compound, the nuclei count in assay [2] came out at 101%; in assay [3], 91.5%. Besides, the fluorescence slope in assay [4] was -0.571 (inactive). Further, the NADPH fluorescence slope in assay [5] was 1.7e-05 (inactive). Also, the slope in assay [6] is 0.00455 (inactive).

For `CC(NC(=O)C1CC1)C(c1cccs1)N1CCN(c2ccccc2)CC1` (centres undefined), in assay [1], the cell count was determined as 884. The inhibition in assay [1] is 4.2% (inactive); in assay [3], -17.3% (inactive); in assay [7], 6.3% (inactive); in assay [8] it was 23.6% (inactive). Besides, the inhibition of aggregation in assay [2] is -7.2% (inactive). In addition, the nuclei count was determined as 100% in assay [2] and 116% in assay [3]. Also, the fluorescence slope in assay [4] is -0.495 (inactive). In addition, the NADPH fluorescence slope in assay [5] was -3e-05 (inactive). For the same compound, the slope in assay [6] is 0.00607 (inactive).

With `CC(=O)Nc1nc(=S)ss1`, in assay [1], the cell count stood at 568. For the same compound, the inhibition in assay [1] was -7.2% (inactive); in assay [3], -28.4% (inactive); in assay [7], 10.3% (inactive); in assay [8] it was 14.9% (inactive). For the same compound, the inhibition of aggregation in assay [2] is 1.3% (inactive). The nuclei count in assay [2] is 60.9%; in assay [3] it was 120%. Further, in assay [4], the fluorescence slope was -0.486 (inactive). The NADPH fluorescence slope in assay [5] was -2.6e-05 (inactive). The slope in assay [6] was 0.00751 (inactive).

As for `Cc1ccc2nc(NC(=O)C3CCCN(S(=O)(=O)c4cccc5nonc45)C3)sc2c1` (centres undefined), the cell count in assay [1] turned out to be 266. In addition, the inhibition was -13.5% (inactive) in assay [1], -3.1% (inactive) in assay [3], 14.7% (inactive) in assay [7] and -5.96% (inactive) in assay [8]. In addition, in assay [2], the inhibition of aggregation was 9.4% (inactive). Besides, the nuclei count was determined as 91% in assay [2] and 70.9% in assay [3]. Moreover, the fluorescence slope in assay [4] was -0.304 (inactive). In assay [5], the NADPH fluorescence slope is 2.8e-06 (inactive). Besides, the slope in assay [6] is 0.00386 (inactive).

On to `Cc1ccc(C(=O)CC2(O)C(=O)N(C)c3ccc(Br)cc32)c(C)c1` (centres undefined), for which the cell count in assay [1] worked out at 614. Besides, the inhibition in assay [1] is -5% (inactive); in assay [3], -23.2% (inactive); in assay [7], 15.6% (inactive); in assay [8], 31.5% (inactive). For the same compound, in assay [2], the inhibition of aggregation is -6.2% (inactive). Besides, the nuclei count in assay [2] amounted to 107%; in assay [3], 123%. Besides, the fluorescence slope in assay [4] was -0.457 (inactive). Further, the NADPH fluorescence slope in assay [5] is -5.1e-05 (inactive). The slope in assay [6] was 0.0058 (inactive).

In the case of `N#CC1=C(N)SC(N)=C(C#N)C1c1ccc(C(F)(F)F)cc1`, the cell count in assay [1] was 520. In addition, the inhibition was -1.5% (inactive) in assay [1], -69.1% (inactive) in assay [3], -1.4% (inactive) in assay [7] and -49.4% (inactive) in assay [8]. The inhibition of aggregation in assay [2] was -11.9% (inactive). Also, the nuclei count in assay [2] is 114%; in assay [3] it was 187%. In addition, in assay [4], the fluorescence slope was -0.472 (inactive). Moreover, the NADPH fluorescence slope in assay [5] is 2.9e-05 (inactive). In addition, the slope in assay [6] was 0.00688 (inactive).

Turning to `COc1cc(C)nc(N2CCCC(C(=O)Nc3cccc(Cl)c3Cl)C2)n1` (centres undefined), the cell count in assay [1] turned out to be 395. In addition, the inhibition in assay [1] was 3.6% (inactive); in assay [3], -0.7% (inactive); in assay [7], 4.19% (inactive); in assay [8], 21.4% (inactive). Moreover, the inhibition of aggregation in assay [2] was -14.9% (inactive). In addition, the nuclei count in assay [2] turned out to be 109%; in assay [3], 103%. Moreover, the fluorescence slope in assay [4] is -0.467 (inactive). Further, the NADPH fluorescence slope in assay [5] is -2.4e-05 (inactive). Further, in assay [6], the slope is 0.00338 (inactive).
